# Screening results: PubChem BioAssay, The Scripps Research Institute Molecular Screening Center
# The sample as a whole holds a higher share of hits than the screen did.
# SF-1 inh: SF-1 (human) inhibition. AID 525. Q13285. CHO-K1 Gal4-SF-1 LBD luciferase reporter. inhibition, % at 10 µM. actives 0.55% (n = 65,000);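 active means inhibition above the mean inhibition of all tested compounds plus 3 SD, cut at about 48% in these data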;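 further: 0% = SF-1 transfected cells with DMSO and 100% = mock-transfected cells lacking SF-1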
# Target sequence (Q13285 whole entry, looked up, the tested form may be a part): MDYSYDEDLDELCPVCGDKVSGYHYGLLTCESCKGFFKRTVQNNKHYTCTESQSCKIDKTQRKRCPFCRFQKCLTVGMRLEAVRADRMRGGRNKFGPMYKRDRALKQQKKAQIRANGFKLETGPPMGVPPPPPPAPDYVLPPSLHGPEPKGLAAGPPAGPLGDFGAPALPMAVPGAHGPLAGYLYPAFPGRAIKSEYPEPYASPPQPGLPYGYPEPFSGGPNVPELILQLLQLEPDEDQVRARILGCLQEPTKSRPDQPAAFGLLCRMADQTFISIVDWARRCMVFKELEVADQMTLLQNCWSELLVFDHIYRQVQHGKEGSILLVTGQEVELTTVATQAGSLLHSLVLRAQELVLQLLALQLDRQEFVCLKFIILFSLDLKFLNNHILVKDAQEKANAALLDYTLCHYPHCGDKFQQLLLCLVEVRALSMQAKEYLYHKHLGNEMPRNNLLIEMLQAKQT
# Starred values were filed as active, the others as inactive.
SMILES,SF-1 inh
CCCCN(CC)CCNS(=O)(=O)c1ccc2c(c1)oc(=O)n2C,-4.6
CCOC(=O)C1CCN(c2cc(=O)n(C3CCCCC3)c(=O)[nH]2)CC1,-12.5
Nc1ccc(-c2nc3c(Cl)cc(N)cc3[nH]2)cc1,55.2*
O=C(Nc1sc2c(c1C(=O)O)CCCCC2)c1ccco1,-57.4
CC(C)c1nnc(NC(=O)c2cnccn2)s1,-50.7
c1ccc(N2CCN(c3ncnc4sc5c(c34)CCC5)CC2)cc1,3.7
COc1cccc(C(=O)Nc2cccc(-c3nnc(-c4ccccc4)o3)c2)c1,-92.1
CCCCOc1ncnc2c1[nH]c1ccc(F)cc12,49.9*
Cc1ccc(-c2nc(CS(=O)(=O)CC(=O)N3CC(C)CC(C)C3)c(C)o2)cc1 (stereo not given),0.0
Oc1c(/C=N/c2ncn[nH]2)ccc2ccccc12,7.2
c1ccc(-c2nc(NCC3CCCO3)c3ccccc3n2)nc1 (stereo not given),1.0
Cn1c(=O)c2c(nc(N3CCCCCC3)n2Cc2cccc3ccccc23)n(C)c1=O,2.9
Cc1nc(N2CCN(c3ccccc3)CC2)[nH]c(=O)c1Cc1cccc2ccccc12,52.0*
O=C(Nc1ccc2c(c1)OCO2)c1cccs1,-60.7
CC(C)N(C=O)C1(C(=O)NC2CCCCC2)CCCCC1,-0.4
Cc1cccc(N2CCN(C(=O)CSCc3c(C)noc3C)CC2)c1C,49.9*
CC1CCN(C(=O)C2Cc3ccccc3CN2S(=O)(=O)c2ccc(F)cc2)CC1 (stereo not given),-6.4
C(=N\n1cnnc1SCc1ccccc1)/c1ccco1,9.6
Cc1ccc(-n2nnc3c(SCC(=O)NCc4ccco4)ncnc32)cc1,19.2
CCOC(=O)c1snc(C(=O)NC2CCCCC2)c1N,-105.9
Cc1ccc(-c2nc(-c3ccccn3)no2)cc1,92.2*
Cc1cc(C)c2[nH]c(=O)c(C(c3nnnn3Cc3ccc4c(c3)OCO4)N3CCCCC3)cc2c1 (stereo not given),12.3
Cc1ccc2[nH]c3c(N4CCN(Cc5ccc6c(c5)OCO6)CC4)ncnc3c2c1,73.4*
CN(Cc1ccccc1)C(=O)CCCn1c(=O)[nH]c2cc(Cl)ccc2c1=O,-7.4
COc1ccc(-c2nnc(NC(=O)c3ccc(S(=O)(=O)N4COCC4(C)C)cc3)o2)cc1,50.2*
SMILES,SF-1 inh
CCN(CC)CCCN1C(=O)C(O)=C(C(=O)c2cc3cccc(OC)c3o2)C1c1ccncc1 (stereo not given),-12.5
O=C(CS(=O)(=O)c1ccccc1)c1ccc2c(c1)OCCO2,-51.5
CCOC(=O)N1CCN(C(=O)CN(C)S(=O)(=O)c2ccc(OC)c(OC)c2)CC1,-0.2
CC(C)(C)c1ccc(OCc2nc(-c3ccccn3)no2)c(Br)c1,-71.1
Cc1ccc2c(c1)c1ncnc(N3CCC4(CC3)OCCO4)c1n2C,-67.3
O=C1c2ccccc2C(O)N1c1ccc(Cl)cc1 (stereo not given),5.7
O=C(CCC1CCCCC1)NCc1ccncc1,15.0
Cc1ccc2c(c1)[nH]c1c(N3CCN(Cc4ccccc4)CC3)ncnc12,49.5*
O=C(Nc1nccs1)c1ccc(CSc2nnnn2-c2ccccc2)cc1,-40.7
Cn1c(-c2ccc(F)cc2)cnc1SCC(=O)Nc1ccccc1N1CCOCC1,-69.6
CCSc1nc2c(cnn2-c2ccc(C)cc2)c(=O)[nH]1,-10.2
O=C(NC1CCCc2ccccc21)C1CCN(c2nnc(-n3cccc3)s2)CC1 (stereo not given),-23.7
O=C(Cn1cnc2sc(-c3ccccc3)cc2c1=O)NCc1ccco1,-37.9
COc1cc2c(cc1NC(=O)c1cncc(Br)c1)oc1ccccc12,-2.2
COc1ccc(-c2nc(N3CCOCC3)nc3nn4c(C)c(CCC(=O)O)c(C)nc4c23)cc1,3.7
O=c1cc(N2CCN(c3cccc(Cl)c3)CC2)[nH]c(=O)n1C1CCCCC1,80.4*
c1ccc(CCCc2nc(-c3ccccn3)no2)cc1,-56.8
COc1ccc(S(=O)(=O)N(Cc2ccccc2)Cc2nc3ccccc3c(=O)[nH]2)cc1,12.5
Cc1cccc(N(C)C(=S)Oc2ccc3ccccc3c2)c1,-9.0
CCCCS(=O)(=O)NC1=NCN(CCOC(=O)c2ccccc2)CN1,4.4
O=C(Nc1ccc2c(c1)OCO2)C1COc2ccccc2O1 (stereo not given),-10.7
c1ccc2sc(NC3=NCN(Cc4ccc5c(c4)OCO5)CN3)nc2c1,7.4
c1ccc(-c2noc(C3CCCCC3)n2)nc1,-55.8
CCOc1ccccc1NC(=O)CSc1nc2cccnc2n1C,9.2
O=C(NCc1ccc(F)cc1)C1C2C=CC3(CN(Cc4cccnc4)C(=O)C13)O2 (stereo not given),-1.2
SMILES,SF-1 inh
CCN(CC)c1ccc(NC(=O)c2ccccc2F)cc1,-73.8
COc1ccc(-n2ccnc2SCC(=O)NCc2ccc3c(c2)OCO3)cc1,-6.1
CCN(C1CCCCC1)S(=O)(=O)c1ccc(S(=O)(=O)NCc2ccncc2)cc1,52.3*
CN(CC(=O)N1CCN(c2ccccc2)CC1)S(=O)(=O)c1cnc[nH]1,6.4
CCc1ccc(C(=O)NCc2cccs2)s1,-70.5
O=C(CCC1(C(=O)O)CCC(=O)NC1)NCc1ccccc1 (stereo not given),-20.2
O=C(NC1=NCCS1)C1COc2ccccc2O1 (stereo not given),65.5*
C=CS(=O)(=O)c1ccc(Oc2ccc(S(=O)(=O)C=C)cc2)cc1,96.6*
COc1ccc(-n2c(=S)[nH]c3cc(C(=O)NCCCN4CCCC4=O)ccc3c2=O)cc1,-8.2
CCOC(=O)CNc1nc(OCC#N)nc(N2CCOCC2)n1,3.1
O=S(=O)(c1ccc(Cl)s1)N1CCN(C/C=C/c2ccccc2)CC1,1.0
CC1(C)CC(OC(=O)c2ccco2)CC(C)(C)N1O,9.0
CCCCOc1ccc(S(=O)(=O)Nc2cccnc2)cc1,49.3*
c1ccc(-c2noc(-c3ccc4c(c3)OCO4)n2)nc1,74.8*
Cc1ccc(N2C(=O)c3ccccc3C2O)nc1 (stereo not given),55.5*
O=c1cc(NCC2CCCO2)[nH]c(=O)n1-c1ccc(Cl)cc1 (stereo not given),-7.9
Cc1ccc(-c2nc(-c3ccccn3)no2)cc1Cl,85.8*
COc1ccc(-c2onc(C)c2-c2ccc(C(=O)OC(C)C)o2)c(O)c1,-6.6
O=C(OCC#CCSc1nc2ccccc2o1)c1ccco1,-23.5
Cc1cc(C(=O)CSc2nncs2)c(C)n1-c1ccc2c(c1)OCO2,-68.8
O=S(=O)(c1ccccc1)c1cccc(S(=O)(=O)N2CCCCC2)c1,0.0
COC1Cc2ccccc2N(C(=O)N2CCN(CCO)CC2)c2ccccc21 (stereo not given),0.0
CC1=C(C(=O)Nc2ccccn2)C(c2cccnc2)n2nnnc2N1 (stereo not given),-8.6
CCN1C(=O)c2cccc3c(S(=O)(=O)NC(Cc4c[nH]c5ccccc45)C(=O)O)ccc1c23 (stereo not given),15.8
COc1cccc(-c2nnc(SCC(=O)OC(C)C)n2N)c1,8.5
SMILES,SF-1 inh
COc1ccc(N2C(=O)C3CCCN3C2c2ccc(C)cc2)cc1Cl (stereo not given),-4.4
CCOC(=O)N1CCC(NC(=O)C2CCN(Cc3nc(-c4ccc(CC)cc4)oc3C)CC2)CC1,16.2
CCOC(=O)NCCc1ccc(OC)cc1,5.4
C=CCNC(=O)C(C#N)c1nc2ccccc2nc1N1CCN(Cc2ccccc2)CC1 (stereo not given),-6.4
c1ccc(OCCSc2ncnc3nc[nH]c23)cc1,-24.0
O=C(NCc1nnc(SC/C=C/c2ccccc2)o1)c1ccco1,10.0
CC1CCc2c(sc(NC(=O)c3noc4c3CCCC4)c2C(N)=O)C1 (stereo not given),-49.9
COc1cc(OC)cc(-c2cc3nc(C)c(CCC(=O)O)c(C)n3n2)c1,79.4*
